# Results reported in PubChem BioAssay (Tox21).
# Inconclusive results are not listed. Unmarked numbers belong to inactive results. Activity calls are given as the source filed them. Calls follow the shape of the dose curve; as a rule, active = well fitted cell-killing curve with a large enough effect in the repeat runs; inconclusive = weak or mixed curves, or effect the other way; inactive = flat fitted curve, though single readings scatter.
# Assay: qHTS assay to identify small molecule agonists of the estrogen receptor beta (ER-beta) signaling pathway - cell viability counter screen (AID 1259380); also: nearly all actives have a fitted effect of over 30% in size
# Conditions: ER-beta-bla HEK293T viability, CellTiter-Glo luminescence, 16 h; series mostly up to 92.4 µM; activity change, negative = cytotoxicity: at the top concentration
# Excerpt: National Center for Advancing Translational Sciences [NCATS]
# NIH Chemical Genomics Center [NCGC]
# U.S. Environmental Protection Agency [EPA]
# National Institutes of Environmental Health Sciences [NIEHS]
# National Toxicology Program [NTP]
# U.S. Food and Drug Administration [FDA]
# Estrogen receptor (ER), a nuclear hormone receptor, plays an important role in development, metabolic homeostasis and reproduction. Two subtypes of ER, ER-alpha and ER-beta, have similar expression patterns with some uniqueness in both types. Endocrine disrupting chemicals (EDCs) and their interactions with steroid hormone receptors like ER causes disruption of normal endocrine function. To identify the compounds that activate ER signaling, an ER beta-UAS-bla GripTite cell line (Life Technologies, Madison, WI, USA) containing a beta-lactamase reporter gene under the control of an UAS response element was used to screen Tox21 10K compound library. The cytotoxicity of the Tox21 compound library against the ER-beta-bla cell line was tested in parallel by measuring the cell viability using CellTiter-Glo assay in the same wells.
# Tox21 Assay Protocol Summary:
# ER-beta-UAS-bla HEK293T cells were dispensed at 2,000 cells/5 uL of assay medium containing 2% charcoal stripped FBS per well into black wall/clear-bottom 1536-well plates using a Multidrop Combi (ThermoFisher Scientific, Waltham, MA) dispenser. After the assay plates were incubated at a 37C and 5% CO2 for 6 hr, 23 nL of compounds dissolved in DMSO, positive controls or DMSO only was transferred to the assay plate by a Pintool station (Kalypsys, San Diego, CA). The plates were incubated at 37C and 5% CO2 for 16 hr. Then 1 uL of LiveBLAzerTM B/G FRET substrate was added using a BioRAPTR FRD (Flying Reagent Dispenser, Aurora Discovery, San Diego, CA) and then the plates were incubated at room temperature for 2 hours, and fluorescence intensity was measured by an Envision plate reader (PerkinElmer, Shelton, CT). For cell viability readout that measures cytotoxicity, 4 uL/well of CellTiter-Glo reagent was added into the assay plates using a FRD. After 30 min incubation at room temperature, the luminescence intensity in the plates was measured using a ViewLux (PerkinElmer) plate reader.
# % is scaled to controls: 0 for no effect and ±100 for the full control effect; potency is read from the fitted curve at half-maximal effect.
Compound,"activity change, negative = cytotoxicity",Potency
CCCCCCCCC(=O)OCC(C)OC(=O)CCCCCCCC (stereo not given),0.443%,
CC/C=C/CCO,-15.1%,
CO[C@@H]1COCC[C@@H]1N[C@@H]1CC[C@@](C(=O)N2CCc3ncc(C(F)(F)F)cc3C2)(C(C)C)C1,-0.47%,
CC(CCl)OC(C)CCl (stereo not given),0.301%,
CC(C)(C(=O)O)c1ccc(C(O)CCCN2CCC(C(O)(c3ccccc3)c3ccccc3)CC2)cc1 (stereo not given),-3.58% [at 42.5 µM],
CC1=C(C)C(=O)C(CCCCC#CCCCC#CCO)=C(C)C1=O,,18.8 µM (active)
CC(=O)Nc1cccc(N)c1,-8.82%,
C/C=C1\[C@H]2C=C(C)C[C@]1(N)c1ccc(=O)[nH]c1C2,-1.27% [at 42.5 µM],
O=C(O)CNc1ccccc1,1.95%,
CC(=O)c1cccnc1,0.0795%,
O=C(Cl)c1cc(Cl)cc(Cl)c1,6.55%,
CCOCCn1c(N2CCCN(C)CC2)nc2ccccc21,-0.125% [at 42.5 µM],
C[C@H]1C[C@H]2[C@@H]3CCC4=CC(=O)C=C[C@]4(C)[C@@]3(F)[C@@H](O)C[C@]2(C)[C@@]1(O)C(=O)COP(=O)(O)O,1.37%,
O=[N+]([O-])c1cccc(I)c1,2.04%,
CCc1c(C)[nH]c2c1C(=O)C(CN1CCOCC1)CC2 (stereo not given),1.45% [at 42.5 µM],
C=CC(O)CCCCC (stereo not given),5.79%,
O=C(O)c1cc(C(=O)O)c(C(=O)O)cc1C(=O)O,-0.941%,
OCCOc1cccc(OCCO)c1,4.69%,
O=C(OCCCCCOC(=O)c1ccccc1)c1ccccc1,0.202%,
CCc1ccc(C(=O)C(C)CN2CCCCC2)cc1 (stereo not given),-4.06% [at 42.5 µM],

Compound,"activity change, negative = cytotoxicity",Potency
CC(=O)Oc1cccc2c1C(=O)c1c(OC(C)=O)cc(C(=O)O)cc1C2=O,0.989% [at 42.5 µM],
Oc1ccc(CCNCCCCCCNCCc2ccccc2)cc1O,-9.26% [at 42.5 µM],
CCC(C)C1N=C(C)C(C)S1 (stereo not given),-0.325%,
CC(=O)Nc1ccccc1O,3.09%,
CC(CN=Cc1ccccc1O)N=Cc1ccccc1O (stereo not given),-0.428%,
CCCCCCCCCCCCCCCCN,0.392% [at 42.5 µM],
C=CC(=O)NC(C)(C)C,0.313%,
O=C(OCCOCCOCCOC(=O)c1ccccc1)c1ccccc1,-5.72%,
CCCC1CCOC(C)S1 (stereo not given),-2.05%,
CC(C)=CCC/C(C)=C/C=N/O,-12.5%,
O=C(OC1C[C@H]2CC[C@@H](C1)[N+]21CCCC1)C(O)(c1ccccc1)c1ccccc1 (stereo not given in full),-14.3% [at 42.5 µM],
C=Cc1ccc(C=C)cc1,-2.39%,
Cc1ccccc1CCO,-0.367%,
CCc1ccc2c(c1)C(=O)c1ccccc1C2=O,-5.12%,
CC(=O)OCC(=O)[C@@]1(O)CC[C@H]2[C@@H]3CCC4=CC(=O)C=C[C@]4(C)[C@@]3(F)[C@@H](O)C[C@@]21C,0.171% [at 42.5 µM],
O=C(Nc1ccccc1)c1cc([N+](=O)[O-])ccc1Cl,1.29%,
Cc1cc(C)c(C)c(O)c1,6.44%,
COc1ccc(/C(C)=C/C(=O)O)c(OC)c1,0.296% [at 42.5 µM],
Cc1cc(SC2=C(O)C[C@@](CCc3ccc(N)cc3)(C(C)C)OC2=O)c(C(C)(C)C)cc1CO,0.309%,
C1CCN(CN2CCCCC2)CC1,4.65%,
